Source: PubChem BioAssay
Calls of active or inactive are those of the source.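 Rule for the calls, unless noted: active = NADPH fluorescence slope more negative than the mean of all samples by about 3 SD, 99.7% confidence; inactive = the rest.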

Key:
[1] = inhibitors of TNFa-induced NFkB p65 translocation, primary screen, imaging, HUVEC, MLSMR starter and 10KST1 sets (AID 438;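 active = inhibition above 20% together with a positive visual image hit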;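 note: compound added about 3h40 before a 20 min TNFalpha stimulation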;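 for inhibition: signal is the nuclear over cytoplasmic p65 intensity ratio per well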); details: HUVEC TNFa-induced p65 nuclear translocation; cell count: measured here: nuclei count (cytotoxicity indicator), at 2.08 µM; inhibition: at 2 µM, stronger effect = higher value, 0% TNFa-plus-vehicle, 100% no-TNFa wells
[2] = inhibitors of mutant huntingtin aggregation, primary screen, imaging, exon1htt(103Q)mCFP cells, high-content imaging (AID 483;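 active = visual image review flags a hit and inhibition of aggregation exceeds 20%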;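 note: compound exposure lasted 3 days before fixation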;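 for nuclei count: percent of the per-plate median nuclei count of sample wells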); details: exon1htt(103Q)mCFP cell line, aggregate imaging, at 2 µM; inhibition of aggregation: stronger effect = higher value; nuclei count: measured here: cell count, toxicity
[3] = inhibitors of E-selectin induction by TNFa, primary screen, imaging, HUVEC, immunofluorescence, MLSMR starter and 10KST1 sets (AID 487;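 active = visually confirmed hit in the image check and inhibition above 20%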;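 for inhibition: signal is fraction of cell area covered by stained E-selectin grains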;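 for nuclei count: 100% = median nuclei count of all wells on the same plate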); details: HUVEC TNFalpha-induced E-selectin immunofluorescence imaging, at 2 µM; inhibition: stronger effect = higher value; nuclei count: measured here: cell number, toxicity
[4] = molecular target: Voltage-gated potassium channel subunit beta-2 (Rattus norvegicus) (UniProt P62483); assay: KvBeta enzyme negative modulators, primary screen, biochemical, NADPH fluorescence (AID 622;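 active = fluorescence slope higher than the sample average by over 3 SD, cut at about -0.22 in these data, passing the limit was not always enough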;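 note: slope of raw intensity against log time taken from 70 to 1610 s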); details: recombinant KvBeta, 4-cyanobenzaldehyde reduction, at 10 µM, stronger effect = higher value
Voltage-gated potassium channel subunit beta-2 (Rattus norvegicus), sequence (P62483 whole entry, looked up): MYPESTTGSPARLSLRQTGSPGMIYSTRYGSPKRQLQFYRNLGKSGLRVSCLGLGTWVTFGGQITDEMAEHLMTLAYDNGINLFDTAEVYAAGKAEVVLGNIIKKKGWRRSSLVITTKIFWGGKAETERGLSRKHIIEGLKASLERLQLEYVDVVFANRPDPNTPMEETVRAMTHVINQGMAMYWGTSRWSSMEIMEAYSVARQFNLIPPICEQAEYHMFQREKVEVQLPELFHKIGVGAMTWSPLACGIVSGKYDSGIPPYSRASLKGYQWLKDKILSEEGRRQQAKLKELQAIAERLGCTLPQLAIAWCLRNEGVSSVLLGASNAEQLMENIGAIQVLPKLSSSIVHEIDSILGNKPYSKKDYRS

[5] = molecular target: Voltage-gated potassium channel subunit beta-2 (Rattus norvegicus) (UniProt P62483); assay: KvBeta positive modulators, primary screen, biochemical, NADPH fluorescence (AID 623); details: Recombinant KvBeta, NADPH fluorescence decrease slope, 10 min; at 10 µM; stronger effect = lower value;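 note: fluorescence intensity change per second fitted from 20 to 320 s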
[6] = molecular target: Alpha-2C adrenergic receptor (Homo sapiens) (UniProt P18825); assay: modulators of alpha2C/GIRK thallium flux, primary screen, cell-based, HEK293 alpha2C/GIRK1/2 (AID 624;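 active = fluorescence slope after compound addition differing from the mean of all screened samples at 99.7% confidence, in either direction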;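 note: slope of fluorescence ratio to pre-addition baseline per second over 15 to 24 s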); details: thallium flux BTC fluorescence, at 10 µM, actives lie on both sides
Alpha-2C adrenergic receptor (Homo sapiens), sequence (P18825 whole entry, looked up): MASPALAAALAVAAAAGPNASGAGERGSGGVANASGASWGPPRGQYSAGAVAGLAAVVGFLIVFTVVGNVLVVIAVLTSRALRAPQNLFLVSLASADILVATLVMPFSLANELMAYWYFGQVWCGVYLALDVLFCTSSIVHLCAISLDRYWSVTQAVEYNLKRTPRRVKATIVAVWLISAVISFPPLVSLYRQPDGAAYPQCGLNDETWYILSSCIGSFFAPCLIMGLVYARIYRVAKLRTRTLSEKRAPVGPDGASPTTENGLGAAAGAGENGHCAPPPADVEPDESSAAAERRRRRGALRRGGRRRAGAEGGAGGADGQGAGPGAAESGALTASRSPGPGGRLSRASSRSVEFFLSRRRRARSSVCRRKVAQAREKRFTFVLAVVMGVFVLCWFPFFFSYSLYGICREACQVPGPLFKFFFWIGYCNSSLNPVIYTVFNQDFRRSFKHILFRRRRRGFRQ

[7] = inhibitors of Sendai virus-induced IRF3 signaling, primary screen, TLR/RLR signaling modifier project, cell-based, Sendai virus stimulus, luciferase, 10K MLSCN set (AID 602276;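 active = inhibition at or above 50% at 10 µM; inactive = inhibition below 50%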;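 note: firefly luciferase from ISG56 promoter only with Renilla not read in this screen; 0% = Sendai virus plus DMSO and 100% = medium plus DMSO without virus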); details: HEK293 RL24 IRF3 luciferase reporter, at 10 µM, stronger effect = higher value
[8] = inhibitors of poly I:C-induced TLR3 signaling, primary screen, cell-based, poly I:C stimulus, luciferase, 10K MLSCN set (AID 602277;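 active = inhibition of the reporter signal at or above 50%; inactive = inhibition below 50%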); details: HEK293-TLR3 RL24 IRF3 luciferase reporter, at 10 µM, stronger effect = higher value

SMILES | cell count [1] | inhibition [1] | inhibition of aggregation [2] | nuclei count [2] [%] | inhibition [3] | nuclei count [3] [%] | fluorescence slope [4] | NADPH fluorescence slope [5] | slope [6] | inhibition [7] | inhibition [8]
Cc1cccc(OCCCC(=O)O)c1 | 438 | 1.4% (inactive) | -12.7% (inactive) | 101 | -57.9% (inactive) | 116 | -0.584 (inactive) | -3.6e-05 (inactive) | 0.00464 (inactive) | -5.29% (inactive) | 8.09% (inactive)
CCCSc1nnc(N2C(=O)CC(c3ccsc3)C3=C2CCCC3=O)s1 (stereo not drawn) | 640 | -5.3% (inactive) | 24.3% (inactive) | 90.4 | -39.5% (inactive) | 102 | -0.558 (inactive) | -3.6e-05 (inactive) | 0.00697 (inactive) | 5.11% (inactive) | 26.4% (inactive)
CCn1c(=O)cc(OCC(=O)NC2CCCCC2)c2ccccc21 | 336 | 22.2% (inactive) | -2.9% (inactive) | 110 | -15.3% (inactive) | 113 | -0.263 (inactive) | 1.1e-05 (inactive) | 0.00609 (inactive) | 1.11% (inactive) | 23.9% (inactive)
CCN=C1SC(CC(=O)Nc2ccccc2)C(=O)N1CC (stereo not drawn) | 265 | 3.4% (inactive) | 26.6% (inactive) | 92 | -95.4% (inactive) | 109 | -0.341 (inactive) | -1.1e-05 (inactive) | 0.00797 (inactive) | 8.21% (inactive) | 30% (inactive)
O=C(NC1CCN(Cc2nnnn2CCc2ccccc2)CC1)c1ccccc1F | 744 | 0% (inactive) | -8.8% (inactive) | 99.7 | -44.2% (inactive) | 116 | -0.295 (inactive) | -3.3e-06 (inactive) | 0.00487 (inactive) | 11.5% (inactive) | 27.2% (inactive)
CCOC(=O)C1=C(c2ccccc2)N2CCN=C2S1 | 507 | -12.1% (inactive) | 18.9% (inactive) | 59 | -12.3% (inactive) | 94.2 | -0.521 (inactive) | -1.6e-06 (inactive) | 0.00413 (inactive) | 1.18% (inactive) | 6.97% (inactive)
COc1ccc(N2CC(C(=O)Nc3ccc(F)cc3F)CC2=O)cc1 (stereo not drawn) | 281 | -3.5% (inactive) | -30.8% (inactive) | 111 | 12% (inactive) | 104 | -0.514 (inactive) | -1.3e-05 (inactive) | 0.00428 (inactive) | 14.4% (inactive) | 20.8% (inactive)
CC(=O)c1cc(Cl)ccc1OC(=O)c1ccco1 | 475 | 0.5% (inactive) | -8.1% (inactive) | 106 | -48.1% (inactive) | 124 | -0.475 (inactive) | -9e-05 (inactive) | 0.00476 (inactive) | 18.4% (inactive) | 21% (inactive)
O=C(Cn1c(=O)oc2ccccc21)Nc1ccc(S(=O)(=O)N2CCCCC2)cc1 | 392 | 0.3% (inactive) | -5.3% (inactive) | 89.6 | -75.3% (inactive) | 126 | -0.504 (inactive) | -2.7e-05 (inactive) | 0.00415 (inactive) | 7.3% (inactive) | 14.4% (inactive)
COc1ccccc1C(=O)N1CCN(C(=O)COc2cccc(C)c2)CC1 | 430 | -5.5% (inactive) | 11.7% (inactive) | 94.2 | -52.5% (inactive) | 102 | -0.288 (inactive) | -5.4e-05 (inactive) | 0.00401 (inactive) | 14% (inactive) | 23.5% (inactive)
CCOC(=O)c1nnc(-c2ccccc2)o1 | 620 | 2.2% (inactive) | -2.9% (inactive) | 114 | -14.5% (inactive) | 89.7 | -0.592 (inactive) | -3.3e-05 (inactive) | 0.00603 (inactive) | 17.6% (inactive) | -1.89% (inactive)
CC1(C)Oc2ccc3ccc(=O)oc3c2C(N2CCCCC2)C1O (stereo not drawn) | 329 | -4.5% (inactive) | 15% (inactive) | 94.7 | -30.2% (inactive) | 104 | -0.34 (inactive) | 1.2e-05 (inactive) | 0.00144 (inactive) | 18.2% (inactive) | 33.6% (inactive)
COc1ccc(C2C(C(=O)c3sc(C)nc3C)=C(O)C(=O)N2CCN(C)C)cc1OC (stereo not drawn) | 539 | 13.4% (inactive) | -5.5% (inactive) | 96.8 | 10.8% (inactive) | 103 | -0.6 (inactive) | -7.9e-05 (inactive) | 0.0037 (inactive) | -1.16% (inactive) | 4.66% (inactive)
Cn1c(Cl)nc2ccccc21 | 467 | 3.8% (inactive) | 12.8% (inactive) | 93.2 | 45.8% (inactive) | 93.3 | -0.514 (inactive) | -5.9e-05 (inactive) | 0.00423 (inactive) | 19.3% (inactive) | 51% (active)
CCOc1ccc(NC(=O)Cn2nnc(-c3ccccc3F)n2)cc1 | 513 | -2.7% (inactive) | 19% (inactive) | 88.3 | -32.4% (inactive) | 103 | -0.539 (inactive) | 2.1e-05 (inactive) | 0.00657 (inactive) | 9.14% (inactive) | 12.8% (inactive)
Cc1nc2sc(C(c3ccco3)N3CCN(c4ccccc4F)CC3)c(O)n2n1 (stereo not drawn) | 226 | -5.9% (inactive) | 3.8% (inactive) | 104 | -0.8% (inactive) | 114 | -0.436 (inactive) | -6.1e-06 (inactive) | 0.00573 (inactive) | 7.27% (inactive) | 10.5% (inactive)
O=C(/C=C1\NC2(CCCC2)Cc2ccccc21)N1CCOCC1 | 637 | -1.6% (inactive) | -19.3% (inactive) | 88.6 | -93.5% (inactive) | 134 | -0.534 (inactive) | -4.8e-05 (inactive) | 0.00501 (inactive) | 14.1% (inactive) | 16.1% (inactive)
Cc1cccc(NC(=O)c2cc(NC(=O)c3ccco3)ccc2Cl)n1 | 678 | -2.8% (inactive) | 16.4% (inactive) | 83.5 | 19.9% (inactive) | 98 | -0.529 (inactive) | 1.5e-06 (inactive) | 0.00521 (inactive) | 1.7% (inactive) | -7.38% (inactive)
Cc1ccc(S(=O)(=O)c2cc3c(=O)n4ccccc4nc3n(CC3CCCO3)c2=N)cc1C (stereo not drawn) | 716 | -1.6% (inactive) | -3.3% (inactive) | 88.2 | 0.8% (inactive) | 106 | -0.439 (inactive) | -3.3e-05 (inactive) | 0.00461 (inactive) | 13.6% (inactive) | 23.9% (inactive)
CCOc1ccc(C2CC(=O)NC3=C2C(=O)CCC3)cc1Cl (stereo not drawn) | 481 | 10% (inactive) | 5.5% (inactive) | 106 | -1.1% (inactive) | 110 | -0.407 (inactive) | -3.2e-05 (inactive) | 0.00268 (inactive) | 5.45% (inactive) | 13.2% (inactive)
CC(C(=O)Nc1ccccc1-c1ccccc1)N1CCOCC1 (stereo not drawn) | 555 | -17.7% (inactive) | 5.4% (inactive) | 89.4 | -27.4% (inactive) | 127 | -0.527 (inactive) | -6.7e-05 (inactive) | 0.00481 (inactive) | 3.12% (inactive) | 86.4% (active)
CC1CCN(Cc2ccc(-c3nn[nH]n3)cc2)CC1 | 582 | -2.9% (inactive) | 17.9% (inactive) | 96.8 | -29.4% (inactive) | 90.6 | -0.659 (inactive) | 2.2e-05 (inactive) | 0.00582 (inactive) | 15.7% (inactive) | 27.1% (inactive)
CC(NC(=O)Nc1ccccc1)C(c1cccs1)N1CCOCC1 (stereo not drawn) | 606 | -0.5% (inactive) | -6.2% (inactive) | 97.6 | -2.9% (inactive) | 111 | -0.6 (inactive) | -9.3e-06 (inactive) | 0.00654 (inactive) | 1.55% (inactive) | 31% (inactive)
CCC1CCCCN1CCCNC(=O)CC1Oc2ccc(C)cc2NC1=O (stereo not drawn) | 810 | -1.8% (inactive) | 13.7% (inactive) | 105 | -71% (inactive) | 107 | -0.499 (inactive) | -3.5e-05 (inactive) | 0.00565 (inactive) | 5.08% (inactive) | 29.6% (inactive)
CC(=O)N1CCC(N(C(=O)Nc2ccc(C)c(C)c2)C2CCCC2)CC1 | 644 | -3.1% (inactive) | -11.9% (inactive) | 52.8 | -61.6% (inactive) | 106 | -0.258 (inactive) | -1.2e-06 (inactive) | 0.0055 (inactive) | 11.1% (inactive) | 15% (inactive)
COc1ccc(-c2nn3c(-c4cccc(C)c4)nnc3s2)cc1OC | 525 | 10.3% (inactive) | -9.4% (inactive) | 100 | -9.3% (inactive) | 114 | -0.419 (inactive) | 1.9e-05 (inactive) | 0.00514 (inactive) | -18.2% (inactive) | -17.1% (inactive)
CCOC(=O)C1C2C=CC3(CN(c4cccc(Cl)c4)C(=O)C13)O2 (stereo not drawn) | 656 | -0.3% (inactive) | 8.1% (inactive) | 105 | -11.3% (inactive) | 110 | -0.398 (inactive) | 9e-06 (inactive) | 0.0053 (inactive) | 13.2% (inactive) | 44.5% (inactive)
COC(=O)C1(C#N)C(c2ccccc2)C1(C(=O)OC)C(=O)OC (stereo not drawn) | 450 | 2.6% (inactive) | -8.3% (inactive) | 103 | -21.2% (inactive) | 118 | -0.522 (inactive) | -2.1e-05 (inactive) | 0.00516 (inactive) | 13.2% (inactive) | 26.1% (inactive)
